This is a sample that favours compounds with a hit; in the whole collection about 2.7% have one here.
A549 tox = counter-screen for Nrf2 inhibitors: cytotoxicity in A549 cells | A549 ARE-Fluc cells, CellTiter-Fluor viability, 18-24 h | Potency, µM (highest dose often 46 µM), usual class: inhibitors | 0.16% of 390,000 active | AID 504648
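A549 ARE_Fluc cells in 5% FBS OPTI-MEM were exposed to compounds in concentration-response for 18-24 h at 37 deg C. Viability was read by CellTiter-Fluor fluorescence (Ex 405/Em 525) after 30 min, before the luciferase read.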
LDHA inh = blocks human lactate dehydrogenase A; AID 1347041; 0.15% of 480,000 active; P00338; activity change, % (values are at about 110 or 230 µM); purified LDHA, NADH/diaphorase-resazurin fluorescence; hits give low values; in the data active = activity change below about -30%; inconclusive = mostly about -25% to -30%
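Human LDH5 at 2 nM final in Tris HCl pH 7.4 with 0.06 mM NADH and 0.2 mM pyruvate, reacted 5 minutes at room temperature. Remaining NADH coupled via diaphorase/resazurin; resorufin fluorescence read at 0 and 20 minutes, normalized to enzyme-free and DMSO wells.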
Nrf2 inh = inhibitors of Nrf2 signaling; A549 ARE-Fluc reporter, luciferase luminescence, 18-24 h; Potency, µM (titrated, usually from 46 µM), most hits filed as inhibitors; 2.1% of 360,000 active; also: nearly all actives have a fitted effect of over 60% in size
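A549 ARE_Fluc cells, 5000/well, 5% FBS OPTI-MEM; compounds in dose-response, 18-24 h at 37 °C/5% CO2; CellTiter-Fluor viability read (Ex 405/Em 525), then BugLite luciferase luminescence = Nrf2 activity.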
Nrf2 ARE act = Nrf2 pathway activation; AREc32 ARE-luciferase reporter (MCF7-derived line), luminescence, 24 h; Potency, µM (doses to about 46.1 µM), hits mostly activators; 0.31% of 410,000 active; AID 624171; also: nearly all actives have a fitted effect of over 65% in size
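Luminescent ARE reporter assay in AREc32_Fluc cells: overnight plating at 37 deg C, 24 hr compound incubation, Steady-Glo added, 30 min RT before reading.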
ERG Ets-DNA blk = blocks human ERG Ets domain binding to DNA. fluorescence polarization, His-ERG Ets domain / labelled DNA. P11308. 0.028% of 370,000 active. Potency, µM (titrated, usually from 76.9 µM), hits mostly inhibitors; active = well fitted inhibition curve with a large enough effect in the polarisation, with a control signal flat; inconclusive = small, poorly fitted or top-dose-only effect, or effect the other way, or a change in a side signal; inactive = no such curve, though single readings can be large or run the other way; the % refers to the polarisation;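 also: polarization taken with two DNA probes labelled with fluorescein and Texas red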
Target sequence (P11308 whole entry, looked up, the tested form may be a part): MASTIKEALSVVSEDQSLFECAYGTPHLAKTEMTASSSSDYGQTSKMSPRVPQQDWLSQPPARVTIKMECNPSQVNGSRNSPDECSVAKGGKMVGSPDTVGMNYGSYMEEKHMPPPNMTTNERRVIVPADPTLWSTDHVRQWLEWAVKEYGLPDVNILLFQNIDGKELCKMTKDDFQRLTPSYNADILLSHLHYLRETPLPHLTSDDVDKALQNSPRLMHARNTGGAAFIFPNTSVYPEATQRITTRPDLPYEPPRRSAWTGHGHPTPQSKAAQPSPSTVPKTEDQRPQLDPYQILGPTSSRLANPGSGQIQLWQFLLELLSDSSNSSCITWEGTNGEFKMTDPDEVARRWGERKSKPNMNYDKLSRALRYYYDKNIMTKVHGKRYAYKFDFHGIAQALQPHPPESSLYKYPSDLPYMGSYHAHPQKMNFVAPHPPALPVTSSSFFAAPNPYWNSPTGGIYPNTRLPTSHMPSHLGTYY
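His-tagged ERG Ets domain (1 uM in the protein solution; 300mM KCl, 50mM Tris-HCl, 1mM EDTA, 1mM DTT, pH 7.5) received compound, then a probe mix of 5 nM fluorescein-DNA and 100nM Texas-615-DNA. Fluorescence polarization was read for both dyes.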
12-LOX inh = blocks human arachidonate 12S-lipoxygenase; AID 1671190; Potency, µM (series often up to 108 µM), actives largely listed as inhibitors; 1.1% of 580,000 active; P18054; purified 12hLO, xylenol orange hydroperoxide absorbance
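Purified human 12hLO at 150 nM in 25 mM Hepes, 0.01% Triton X-100, pH 7.0, preincubated 15 min at room temperature with compound. Reaction started with 40 uM arachidonic acid, 30 min at room temperature. Hydroperoxide measured by Fe-xylenol orange, 573/405 nm absorbance ratio.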
Hits are given with their value; – = inactive; ? = inconclusive; · = not tested or not shown; [ ] = another dose, or the depositor's remark. Unless noted, calls follow the shape of the dose curve; as a rule, active = well fitted curve in the direction sought with a large enough effect; inconclusive = small, poorly fitted or top-dose-only effect, or another doubt; inactive = no such curve, though single readings can be large; an effect the other way counts as inactive or inconclusive.

SMILES	A549 tox	LDHA inh	Nrf2 inh	Nrf2 ARE act	ERG Ets-DNA blk	12-LOX inh
CC1(C)CC(=O)C2=C(C1)c1c(ccc3ccccc13)NC2c1ccc(C(=O)O)cc1 (stereo not drawn)	–	–	–	–	–	?
O=C(/C=C/c1ccc(Cl)cc1Cl)c1ccccc1OC(F)F	·	?	·	·	·	–
CCOc1cc(/C=C(\C#N)C(=O)Nc2cccc(C(=O)O)c2)cc(Br)c1OC(=O)c1ccc(OC)cc1	–	–	–	–	–	45µM
CCCCNC(=S)N/N=C/c1cc(C)ccc1C	–	–	–	–	–	50.1µM
CCOc1ccc(C(=O)C(C)OC(=O)c2ccc(C(N)=O)cc2)cc1 (stereo not drawn)	·	–	·	·	·	–
CN(C)c1oc(/C=C/c2ccc(F)cc2)nc1C#N	–	–	–	–	–	–
CCOc1ccc(S(=O)(=O)NCc2cccnc2)cc1NC(=O)c1ccccc1F	–	–	–	–	–	–
CCOc1ccc(C(=O)COC(=O)c2cc([N+](=O)[O-])ccc2N2CCOCC2)cc1	–	–	–	–	–	–
O=C(CCl)N1c2ccccc2Sc2c1ccc1ccccc21	–	–	–	?	–	35.5µM
OC(CNCc1ccco1)Cn1c2ccc(Br)cc2c2cc(Br)ccc21 (stereo not drawn)	?	–	?	–	·	6.31µM
O=C(NC1CCCCC1)N(c1ccccc1)c1nnc(-c2cccc([N+](=O)[O-])c2)s1	·	–	·	3.16µM	·	?
N#Cc1nc(-c2ccco2)oc1N1CCN(CC(=O)N2CCOCC2)CC1	·	–	·	·	·	–
COC(=O)C(C)NC(=S)N1CCN(c2c(F)cc3c(=O)c(C(=O)O)cn(C4CC4)c3c2OC)CC1C (stereo not drawn)	–	–	–	–	–	8.9µM
O=C(NCC1OCCc2ccccc21)c1ccc(NC(=O)c2ccc(Cl)cc2Cl)cc1 (stereo not drawn)	–	–	–	–	–	–
Cc1ccnc(NC(=S)N2CCN(c3cccc(C(F)(F)F)c3)CC2)c1	?	–	23µM	–	–	22µM
CCc1ccc(NC(=O)c2c(CC)noc2C)cc1	·	–	·	·	·	?
CC1CCCN(c2ccc(C(=O)Nc3ccc4c(c3)OCO4)cc2[N+](=O)[O-])C1 (stereo not drawn)	–	–	?	–	–	–
N#Cc1ccc(CSc2ccccc2C(=O)Nc2ccc3c(c2)OCO3)cc1	·	–	·	·	·	28µM
CN(c1ccccc1)S(=O)(=O)c1cccc(NC(=O)CSc2nncs2)c1	–	–	20.6µM	–	–	–
CC1(C)CCc2cc3c4c(/c(=N\O)oc3cc2O1)CCCC4	·	–	·	·	·	?
COc1ccc(Br)cc1CN(C)C(=O)CNC(=O)c1ccc2ccccc2c1	?	–	18µM	–	–	–
C=CCN(c1ccccc1OC)S(=O)(=O)c1cccc(C(=O)OCC(=O)c2c(N)n(C)c(=O)n(C)c2=O)c1	–	–	20.6µM	–	–	–
Cc1cccc(Nc2nc(N)c([N+](=O)[O-])c(N3CCC(C)CC3)n2)c1	?	–	18.4µM	–	–	–
CCCOC(=O)C(C#N)c1nc2ccccc2nc1Cl (stereo not drawn)	·	–	·	·	·	18µM
N#Cc1ccc(-c2cccnc2)nc1SCc1ccc(Cl)c(Cl)c1	–	–	23.1µM	–	–	–
SMILES	A549 tox	LDHA inh	Nrf2 inh	Nrf2 ARE act	ERG Ets-DNA blk	12-LOX inh
Cc1ccc(COC(=O)c2ccccc2Nc2ccccc2)cc1	·	–	·	·	·	–
COc1ccc(C2C3C=CCC(c4ccccc4)C3C(=O)N2Cc2ccccc2)cc1Cl (stereo not drawn)	?	·	21µM	·	·	·
O=C(Cc1ccccc1)Nc1nnc(-c2cccc([N+](=O)[O-])c2)s1	–	–	–	–	–	–
O=C(Cc1ccccc1Cl)N1CC=C(c2c[nH]c3ncccc23)CC1	·	–	·	·	·	?
CCc1ccc(CNC(=O)CSc2c3c(nc4ccc(Cl)cc24)CCCC3)cc1	–	–	–	–	–	–
C#CC[N+](C)(C)C/C=C(\Cl)C(=C)Cl	·	–	·	·	·	–
CCN(Cc1cc2cc(OC)ccc2[nH]c1=O)C(=O)c1ccco1	·	–	·	·	·	?
Nc1nc(Nc2ccccc2)nc(N2CCOCC2)c1[N+](=O)[O-]	–	–	–	–	–	–
N#Cc1ccccc1Cn1cc(/C=C/[N+](=O)[O-])c2ccccc21	23.1µM	–	?	–	–	–
Cc1ccc(C(=O)CSC2=C(C#N)C(c3ccco3)C3=C(CCCC3=O)N2)cc1 (stereo not drawn)	?	–	?	–	–	?
Cc1ccc(-c2ccc(/C=N/NC(N)=S)o2)cc1	–	–	?	–	–	45µM
Cc1cc(C)c(C)c(S(=O)(=O)N2CCN(c3ccccn3)CC2)c1C	–	–	?	–	–	–
O=C(/C=C/Nc1ccc(F)c(Cl)c1)c1ccc(-c2ccccc2)cc1	·	–	·	·	·	?
Cn1c(Cl)nc2c1c(=O)n(Cc1ccc(Cl)cc1)c(=O)n2C	·	–	·	·	·	–
C/C(=N\O)c1ccc(OCC(O)CNC(C)C)cc1 (stereo not drawn)	·	–	·	·	·	–
Cc1ccc(S(=O)(=O)N2CCCC2C(=O)n2nc(C)c(Sc3ccccc3)c2C)cc1 (stereo not drawn)	·	-35	·	·	·	?
Cc1cccc(NC(=O)NNS(=O)(=O)c2ccc(F)cc2)c1	–	–	–	–	–	–
CCCn1c(N)c(-c2csc(NC)n2)c(=O)n(C)c1=O	·	–	·	·	·	7.9µM
N#CC1(NC(=O)CNc2cccc(Cl)c2F)CCCC1	·	–	·	·	·	?
CC1CCc2c(sc(NC(=O)c3ccco3)c2C(=O)O)C1 (stereo not drawn)	?	-41	?	–	–	–
CC(C)(C)c1ccc(C(=O)Nc2ccc(CC(=O)O)cc2)o1	–	–	3.66µM	–	–	–
O=S(=O)(Nc1ccc(Cc2ccncc2)cc1)c1ccc(Br)cc1	–	–	?	–	–	–
CC(=O)O/N=C/c1c(N2CCOCC2)n(C)c2ccccc12	·	–	6.51µM	–	–	–
Cc1cccc(CN2CCCN(c3cccc(C(=O)NCc4ccc5c(c4)OCO5)c3)C2=O)c1	·	–	·	·	·	–
CCN1CCN(Cc2ccc(NC(=O)c3ccc(C)c(NC(=O)c4cncc(-c5cccs5)c4)c3)cc2C(F)(F)F)CC1	?	–	8.2µM	–	–	·
SMILES	A549 tox	LDHA inh	Nrf2 inh	Nrf2 ARE act	ERG Ets-DNA blk	12-LOX inh
Cc1oc(-c2ccccc2Cl)nc1CSCC(=O)N1CCCC1	–	–	?	–	–	–
CCCCn1nc(C(=O)Nc2ccc(Br)cc2)c2ccccc2c1=O	·	–	·	·	·	–
COc1ccc(NC(=O)N2CCN(c3cccc(C(F)(F)F)c3)CC2)cc1	–	–	–	–	–	–
O=C(Nc1cccc(F)c1)C1=Cc2sc3c(c2CS1)CCCC3	·	–	·	·	·	?
CCc1ccc(OCCNC(=O)c2cc(SC)ccc2Cl)cc1	?	–	18.4µM	–	–	?
O=c1oc2c(-c3ccc([N+](=O)[O-])cc3)cc(O)cc2s1	–	–	–	22.4µM	–	39.8µM
CNCCCOc1ccc(Cl)cc1C(C)(C)C	–	–	–	–	–	?

From PubChem
